# ± gives the standard deviation of the averaged measurements.
# How the values were obtained:
# Test in all cases: cell viability (% of vehicle); higher = less cytotoxic
# HCI01 [1] = cells of a triple-negative basal-like breast cancer xenograft; details: 1 µM; 72 h
# UCD52 [2] = cells of a triple-negative basal-like breast cancer xenograft; details: 1 µM; 72 h
# WHIM2 [3] = cells of a triple-negative basal-like breast cancer xenograft; details: 1 µM; 72 h
# WHIM30 [4] = cells of a triple-negative basal-like breast cancer xenograft; details: 1 µM; 72 h
# HCI01 [5] = details: 10 µM; 72 h
# HCI03 = cells of an ER-positive luminal breast cancer xenograft; details: 10 µM; 72 h
# HCI09 = cells of a triple-negative luminal androgen receptor type breast cancer xenograft; details: 10 µM; 72 h
# HCI11 = cells of an ER-positive luminal breast cancer xenograft; details: 10 µM; 72 h
# HCI13 = cells of an ER-positive luminal breast cancer xenograft; details: 10 µM; 72 h
# HCI16 = cells of a triple-negative basal-like breast cancer xenograft; details: 10 µM; 72 h
# UCD52 [6] = details: 10 µM; 72 h
# WHIM2 [7] = details: 10 µM; 72 h
# WHIM30 [8] = details: 10 µM; 72 h
SMILES,cell viability (HCI01 [1]),cell viability (UCD52 [2]),cell viability (WHIM2 [3]),cell viability (WHIM30 [4]),cell viability (HCI01 [5]),cell viability (HCI03),cell viability (HCI09),cell viability (HCI11),cell viability (HCI13),cell viability (HCI16),cell viability (UCD52 [6]),cell viability (WHIM2 [7]),cell viability (WHIM30 [8])
CCCCCCCCCCCC[N+](C)(C)CCOc1ccccc1.[Br-] [Domiphen Bromide],88.5,80.4,81.7,57.1,34.9 ± 13,48.7,24.1 ± 1.5,50.1,41.3 ± 10,46.4,27.6 ± 1.8,44 ± 14,28.4 ± 4.7
O=P1(NCCCl)OCCCN1CCCl (configuration not stated) [Ifosfamide],–,–,–,–,106 ± 14,107,96.28 ± 0.62,84.8,153 ± 11,74.4,104.1 ± 0.65,95.7 ± 26,109 ± 2.2
CC12CC(=CO)C(=O)CC1CCC1C2CCC2(C)C1CCC2(C)O (configuration not stated) [Oxymetholone],–,–,–,–,114 ± 30,97.8,85 ± 38,86.7,54.8 ± 5.8,124,80.6 ± 3.8,90.9 ± 26,135 ± 1.9
CCCCCCCCCCCCCCCC[n+]1ccccc1.[Cl-] [Cetylpyridinium Chloride],92.7,67.6,63.4,52.8,32.9 ± 12,44.4,16.9 ± 3.2,53.1,25 ± 4.5,42.1,24.2 ± 1.9,36.7 ± 13,28.1 ± 0.9
C[C@]12COC(=O)C[C@@H]1CC[C@@H]1[C@@H]2CC[C@@]2(C)[C@H]1CC[C@]2(C)O [Oxandrolone],–,–,–,–,98.9 ± 17,108,107.8 ± 0.62,89.1,147 ± 18,117,95.8 ± 5.3,110 ± 23,110 ± 13
CCC1=C[C@H]2CN3CCc4c([nH]c5ccccc45)[C@@](C(=O)OC)(C2)[C@@H]13 [Catharanthine],–,–,–,–,88.2 ± 14,122,99.5 ± 13,92.1,94 ± 2.4,124,101 ± 2.3,85.5 ± 14,97 ± 3.2
CCC(C(N)=O)N1CCCC1=O (configuration not stated) [Levetiracetam],–,–,–,–,141 ± 6.8,166,116 ± 17,98,107 ± 14,120,126 ± 17,91.7 ± 10,143 ± 4.9
Cc1cc(C(C#N)c2ccc(Cl)cc2)c(Cl)cc1NC(=O)c1cc(I)cc(I)c1[O-].[Na+] (configuration not stated) [Closantel Sodium],93.1,90.9,106,88.2,34.4 ± 1.9,114,17.978 ± 0.0048,93.2,35.4 ± 2.9,96.3,68.1 ± 7.7,44.6 ± 10,52.7 ± 0.69
O=C(OC1C[N+]2(CCCOc3ccccc3)CCC1CC2)C(O)(c1cccs1)c1cccs1.[Br-] (configuration not stated) [Aclidinium Bromide],–,–,–,–,113 ± 14,131,104 ± 6.3,94.2,185 ± 6.3,93.9,79.7 ± 14,84.7 ± 7.7,106 ± 11
NCCC(O)(P(=O)([O-])O)P(=O)([O-])O.[Na+].[Na+] [Pamidronate Disodium],–,–,–,–,85.1 ± 9.1,82.9,86.9 ± 2.1,80.8,95.2 ± 14,59.9,76.4 ± 15,75 ± 21,92.4 ± 13
Oc1cc(Cl)ccc1Oc1ccc(Cl)cc1Cl [Triclosan],–,–,–,–,73.5 ± 14,109,41.7 ± 24,71.7,66.4 ± 20,137,97.1 ± 9.6,49.5 ± 1.1,109.3 ± 1
CN(C)C(=O)Oc1ccc[n+](C)c1.[Br-] [Pyridostigmine Bromide],–,–,–,–,104 ± 11,120,103 ± 3.5,92.1,136 ± 13,105,72 ± 2.6,96.8 ± 6.6,101 ± 3.2
Cn1c(COP(=O)(NCCBr)NCCBr)cnc1[N+](=O)[O-],–,–,–,–,99.5 ± 14,100,123 ± 33,120,153.9 ± 0.46,44.9,81.4 ± 2.1,44.6 ± 2.6,107 ± 2.5
C=CCC1(O)CCC2C3CCC4=CC(=O)CCC4=C3C=CC21C (configuration not stated) [Altrenogest],–,–,–,–,172 ± 56,125,65.5 ± 13,78.7,137 ± 7.6,150,83.1 ± 6.5,107 ± 12,141 ± 8.9
CN1C2CCC1CC(OC(=O)C(CO)c1ccccc1)C2.CN1C2CCC1CC(OC(=O)C(CO)c1ccccc1)C2.O.O=S(=O)(O)O (configuration not stated) [Atropine],–,–,–,–,104 ± 7.5,134,108 ± 16,114,95.4 ± 4.6,101,83.3 ± 5.5,91.6 ± 19,98.4 ± 7.8
C[C@@H]1CC[C@H]2[C@@H](C)C(=O)O[C@@H]3OC4(C)CC[C@@H]1[C@]32OO4 [Artemisinine],–,–,–,–,125 ± 38,139,91.1 ± 1.5,102,95.7 ± 11,153,97.45 ± 0.15,93.9 ± 15,96.3 ± 17
CCCCCCCCCCCCCCCC[N+](C)(C)C.[Br-] [Cetrimonium Bromide (CTAB)],87.8,75.6,74.2,49.2,44.3 ± 15,56.5,21.7 ± 7.3,72,26.9 ± 2,69.1,37.5 ± 1.9,42.4 ± 8.1,35.6 ± 1.7
C[N+](C)(C)CCCCCCCCCC[N+](C)(C)C.[Br-].[Br-] [Decamethonium Bromide],–,–,–,–,110 ± 4.6,120,100 ± 6.9,102,105 ± 1.9,105,78.9 ± 6.2,89.8 ± 8.7,101 ± 10
Br.COC(=O)C1=CCCN(C)C1 [Arecoline hydrobromide],–,–,–,–,94 ± 16,135,106 ± 21,88.9,103 ± 9.4,121,121 ± 21,116 ± 1.5,114 ± 16

SMILES,cell viability (HCI01 [1]),cell viability (UCD52 [2]),cell viability (WHIM2 [3]),cell viability (WHIM30 [4]),cell viability (HCI01 [5]),cell viability (HCI03),cell viability (HCI09),cell viability (HCI11),cell viability (HCI13),cell viability (HCI16),cell viability (UCD52 [6]),cell viability (WHIM2 [7]),cell viability (WHIM30 [8])
CC(C)c1c(CN(C)C(C)Cc2ccccc2)n(C)n(-c2ccccc2)c1=O (configuration not stated) [Famprofazone],–,–,–,–,121 ± 24,129,79.2 ± 5.1,111,85.3 ± 14,121,87.7 ± 11,97.6 ± 16,124 ± 8.3
CNC1CC(N)C(O)C(OC2OC(CO)C(O)C3OC4(OC(C(N)CO)C(O)C(O)C4O)OC23)C1O (configuration not stated) [Hygromycin B],–,–,–,–,66.3 ± 21,70.2,122 ± 75,110,114.5 ± 1.1,94.3,87.4 ± 22,97.2 ± 1.2,88.3 ± 23
C[C@]12CC[C@H]3[C@@H](CC[C@@]45O[C@@H]4C(O)=C(C#N)C[C@]35C)[C@@H]1CC[C@@H]2O [Trilostane],–,–,–,–,131 ± 24,119,90.1 ± 5.6,114,73.7 ± 19,103,115 ± 8.4,115 ± 15,100 ± 15
CCCN1CC(CSC)CC2c3cccc4[nH]cc(c34)CC21.CS(=O)(=O)O (configuration not stated) [Pergolide mesylate],–,–,–,–,107.1 ± 0.5,92.4,106 ± 8.8,87.6,98.3 ± 5.6,124,76.5 ± 1.3,101 ± 14,110 ± 12
Cc1cc(C(C#N)c2ccc(Cl)cc2)c(Cl)cc1NC(=O)c1cc(I)cc(I)c1O (configuration not stated) [Closantel],88.8,91.3,105,82.7,29.4 ± 6.5,104,17.7 ± 1.8,85.7,37 ± 7.8,105,61.5 ± 2.6,37.6 ± 13,87.6 ± 4
CCNCC.O=S(=O)(O)c1cc(O)ccc1O [Ethamsylate],–,–,–,–,162 ± 90,124,99.4 ± 7,98,97.8 ± 10,126,109 ± 13,92.2 ± 12,103 ± 4.7
Br.CN1C2CC(OC(=O)C(CO)c3ccccc3)CC1C1OC12 (configuration not stated) [Scopolamine hydrobromide],–,–,–,–,108 ± 3.9,120,91.5 ± 17,104,83.67 ± 0.26,127,90.98 ± 0.47,122 ± 1.4,133.3 ± 1.1
NCC1(CC(=O)O)CCCCC1 [Gabapentin],–,–,–,–,96.8 ± 7.7,119,97.8 ± 9.5,104,88.1 ± 2.5,76,77.8 ± 0.82,88.1 ± 8.3,76.9 ± 11
O=C(O)CCCc1ccc(N(CCCl)CCCl)cc1 [Chlorambucil],–,–,–,–,109 ± 15,179,99.8 ± 1.1,92,113.2 ± 0.69,131,108 ± 4.7,96.7 ± 9.3,126 ± 8.3
Nc1nc(N)nc(NC2CC2)n1 [Cyromazine],–,–,–,–,111 ± 13,182,107 ± 1.9,97.8,109 ± 22,134,100 ± 2.3,105 ± 28,154 ± 13
CC(C)CC(CN)CC(=O)O (configuration not stated) [Pregabalin],–,–,–,–,97.8 ± 10,104,90.8 ± 9,95.6,138 ± 18,70.8,78.2 ± 7.7,81.4 ± 9.4,111 ± 21
c1ccc2c(c1)sc1ccccc12 [Dibenzothiophene],–,–,–,–,137 ± 39,105,87.3 ± 1.6,103,85 ± 12,123,115 ± 14,117 ± 11,98.7 ± 1
CC(NC(C)(C)C)C(=O)c1cccc(Cl)c1.Cl (configuration not stated) [Bupropion hydrochloride],–,–,–,–,101 ± 2.5,109,99.6 ± 20,85.6,103 ± 1.1,113,90.5 ± 14,104 ± 5.2,121 ± 10
CC(C)N(CCNC(=O)CN1CCCC1=O)C(C)C [Pramiracetam],–,–,–,–,85.1 ± 58,155,101 ± 9.4,110,120 ± 2.3,129,108 ± 2.9,119 ± 11,–
CN1C2CCC1CC(OC(=O)C(CO)c1ccccc1)C2 (configuration not stated) [Hyoscyamine],–,–,–,–,135 ± 14,132,109 ± 16,94.3,145 ± 5.8,118,74.2 ± 7.5,93.8 ± 4,108 ± 3.8
COc1ccc(C(=O)N2CCCC2=O)cc1 [Aniracetam],–,–,–,–,102 ± 2,107,147 ± 79,104,139 ± 1.5,95.4,96 ± 7.3,94.8 ± 14,86.1 ± 6.5
COc1cc2c(cc1OC)C13CCN4CC5=CCOC6CC(=O)N2C1C6C5CC43 (configuration not stated) [Brucine],–,–,–,–,90.3 ± 9.9,132,98.2 ± 29,94.5,106 ± 11,100,106 ± 1.5,83.5 ± 22,96.6 ± 4.8
Cl.Cn1c(CCCC(=O)O)nc2cc(N(CCCl)CCCl)ccc21 [Bendamustine HCl],–,–,–,–,98.2 ± 7.3,93.5,95.2 ± 2.5,83.5,94.9 ± 12,77.4,97.9 ± 1.9,71.4 ± 9.1,92.1 ± 14
